Experimental data as given in PMC5540273 (PLoS ONE, 2017).
Read-outs that look alike come from different tables or passages of the source.

Key:
[1] = system: PAK4; details: n = 1
[2] = system: PAK6; details: n = 1
[3] = system: T1, NIM1; details: concentration: 1 μM, replicates: in singlicate; n = 1
T1 construct: gene MGC42105

[4] = system: NLK; details: concentration: 1 μM, replicates: in singlicate; n = 1
[5] = system: T2, OSR1; details: concentration: 1 μM, replicates: in singlicate; n = 1
T2 construct: gene OXSR1

[6] = system: PAK1; details: concentration: 1 μM, replicates: in singlicate; n = 1
[7] = system: PAK2; details: concentration: 1 μM, replicates: in singlicate; n = 1
[8] = system: PAK3; details: concentration: 1 μM, replicates: in singlicate; n = 1
[9] = system: PAK7; details: concentration: 1 μM, replicates: in singlicate; n = 1
[10] = system: T3, PCTK1; details: concentration: 1 μM, replicates: in singlicate; n = 1
T3 construct: gene CDK16

[11] = concentration: 1 μM, replicates: in singlicate
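Further: KINOMEscan kinase panel screen.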

| Compound | %Inh ([1]; 1 µM) [%] | %Inh ([2]; 1 µM) [%] | %Inh [3] [%] | %Inh [4] [%] | %Inh [5] [%] | %Inh [6] [%] | %Inh [7] [%] | %Inh [8] [%] | %Inh [1, 11] [%] | %Inh [2, 11] [%] | %Inh [9] [%] | %Inh [10] [%] |
| --- | --- | --- | --- | --- | --- | --- | --- | --- | --- | --- | --- | --- |
| CCn1c(-c2nonc2N)nc2c(C#CC(C)(C)O)ncc(OCCCCN)c21.O=C(O)C(F)(F)F.O=C(O)C(F)(F)F [GSK507274] | 98.1 | 89 |  |  |  |  |  |  |  |  |  |  |
| Nc1n[nH]c2cnc(-c3ccccc3)cc12 [SB-642124] |  |  | 29 | 31 | 12 | 21 | 15 | 34 | 0 | 0 | 6 | 11 |
| Cc1ccc(C(=O)N2CC[C@@H](O)C2)cc1-n1c(C)cc(OCc2ccc(F)cc2F)c(Br)c1=O |  |  | 0 | 4 | 0 | 0 | 0 | 0 | 0 | 0 | 0 | 0 |
| COc1cc(Nc2nccc(-c3c(-c4cccc(NC(=O)c5c(F)cccc5F)c4)nn4ccccc34)n2)cc(OC)c1OC [GSK323521] |  |  | 39 | 0 | 4 | 11 | 5 | 44 | 9 | 7 | 6 | 3 |
| COc1cccc(C(=O)Nc2cccc(Oc3ccc4nc(NC(=O)C5CC5)cn4n3)c2)c1 |  |  | 0 | 0 | 0 | 17 | 26 | 23 | 18 | 15 | 0 | 0 |
| FC(F)(F)c1ccc(/C=C/c2cncnc2Nc2ccc3[nH]c(Cc4ccccc4)nc3c2)cc1 [GW709199] |  |  | 0 | 9 | 0 | 4 | 16 | 0 | 0 | 0 | 0 | 0 |
| COc1cc(Nc2nccc(N3CCC(NC(=O)c4cc5ccccc5s4)C3)n2)cc(OC)c1OC (centres unmarked) [GSK1379760] |  |  | 6 | 0 | 2 | 4 | 2 | 9 | 0 | 0 | 0 | 0 |
| COc1cccc(NC(=O)NC2CCN(c3ccnc(Nc4cc(OC)c(OC)c(OC)c4)n3)C2)c1 (centres unmarked) [GSK1379763] |  |  | 15 | 63 | 0 | 0 | 0 | 0 | 0 | 16 | 0 | 6 |
| COc1cc2c(cc1OCCN1CCNCC1)ncc1c3ccc(C#N)cc3[nH]c21 |  |  | 66 | 0 | 20 | 0 | 4 | 0 | 0 | 8 | 0 | 16 |
| Cc1occc1-c1ncc(OC[C@@H](N)Cc2c[nH]c3ccccc23)cc1-c1ccc2[nH]nc(C)c2c1.O=C(O)C(F)(F)F [GSK682037] |  |  | 33 | 39 | 8 | 97.5 | 68 | 32 | 2 | 15 | 36 | 0 |
| CNC(=O)c1ccccc1Nc1nc(Nc2ccc(N3CCOCC3)cc2)ncc1Cl.Cl [GSK1576028] |  |  | 41 | 26 | 35 | 71 | 61 | 100 | 78 | 66 | 83 | 11 |
| Fc1ccc(-c2ncn(C3CCNCC3)c2-c2ccnc(Oc3ccc(-c4ccccc4)cc3)n2)cc1 [SB-245391] |  |  | 42 | 52 | 36 | 25 | 18 | 22 | 14 | 25 | 0 | 16 |
| Cc1ccc(C(=O)Nc2ccc(Nc3ccnc4cc(-c5nccs5)ccc34)cc2O)cc1.Cl [GW494702] |  |  | 19 | 0 | 6 | 0 | 0 | 9 | 1 | 0 | 0 | 0 |
| Nc1ncnc2c1nc(-c1ccccc1)n2-c1ccccc1 [SKF-97293] |  |  | 66 | 0 | 39 | 29 | 56 | 27 | 16 | 8 | 0 | 9 |
| Nc1ncc(-c2ccc3nccc(-c4ccncc4)c3c2)cc1S(=O)(=O)N1CCOCC1 [GSK1627798] |  |  | 0 | 0 | 0 | 9 | 20 | 5 | 0 | 0 | 0 | 3 |
| Cl.Cl.NCC(NCc1ccc(-c2ccnc3[nH]ccc23)s1)c1ccccc1 (centres unmarked) [GSK1321565] |  |  | 0 | 8 | 10 | 0 | 0 | 69 | 0 | 2 | 0 | 0 |
| Cn1cc(-c2[nH]c3cc(NC(=O)[C@H](N)C4CCCCC4)cc4c3c2C=NNC4=O)cn1 |  |  | 96.8 | 0 | 17 | 27 | 25 | 83 | 99.5 | 99.2 | 97.9 | 8 |
| COC(=O)Nc1nc2cc(Oc3ccc(NC(=O)Nc4cc(C(F)(F)F)ccc4F)cn3)ccc2[nH]1.Cl.Cl [GW681170] |  |  | 27 | 30 | 0 | 0 | 0 | 9 | 0 | 0 | 0 | 0 |
| Oc1cc(Nc2ccnc3cc(I)ccc23)ccc1F [GW552771] |  |  | 17 | 58 | 8 | 0 | 0 | 17 | 0 | 0 | 0 | 3 |
